Measured values published in PubChem BioAssay (NCATS).
Inconclusive results are not listed. Calls of active or inactive are those of the source. Calls come from the whole dose curve; as a rule, active = well fitted cell-killing curve with a large enough effect; inconclusive = small, poorly fitted or top-dose-only effect, or effect the other way; inactive = no such curve, though single readings can be large or run the other way.

assay: Quantitative High-Throughput drug screen in 47 multiple myeloma cell lines against the NCATS MIPE library collection: JJN3_DSMZ cell viability assay (AID 1918966; note: nearly all actives have a fitted effect of over 50% in size); conditions: JJN3 myeloma cells viability, CellTiter-Glo ATP, 48 h; series mostly up to 45.8 µM
Method in brief: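 Relative luminescence from CellTiter-Glo served as the viability signal, referenced to DMSO-treated (100%) and cell-free medium (0%) controls. Treatment lasted 48 hours at 37C with 500 cells per well.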
Potency is the fitted concentration of half-maximal effect.

Row | Structure (SMILES) | Potency
1 | COc1cc2nccc(Oc3ccc(NC(=O)Nc4ccc(F)cc4F)c(F)c3)c2cc1OC | 20.9 µM (active)
2 | COc1ccc(-c2nc3ccc(C4=NNC(=O)CC4C)cc3[nH]2)cc1 (stereo not drawn) | inactive
3 | CC(C)CN(C[C@@H](O)[C@H](Cc1ccccc1)NC(=O)O[C@H]1CO[C@H]2OCC[C@H]21)S(=O)(=O)c1ccc(N)cc1 | 23.5 µM (active)
4 | COc1cc([C@H]2Oc3cc([C@H]4Oc5cc(O)cc(O)c5C(=O)[C@H]4O)ccc3O[C@H]2CO)ccc1O | 9.35 µM (active)
5 | CCCCCOC(=O)Nc1nc(=O)n([C@@H]2O[C@H](C)[C@@H](O)C2O)cc1F (stereo partly drawn) | inactive
6 | CN(C)c1ccc(-c2nc3ncc(Cl)c(N4CCN(CC(=O)Nc5nccs5)CC4)c3[nH]2)cc1 | 18.7 µM (active)
7 | CC[C@H](C)C(=O)O[C@H]1C[C@H](O)C=C2C=C[C@H](C)[C@H](CC[C@@H](O)C[C@@H](O)CC(=O)O)[C@H]21 | inactive
8 | O=C(CO)N1CCC(c2[nH]nc(-c3ccc(Cl)cc3)c2-c2ccncn2)CC1 | 1.66 µM (active)
9 | CC(C)(C)c1[nH]cnc1C=c1[nH]c(=O)c(=Cc2ccccc2)[nH]c1=O | 0.0481 µM (active)
10 | COc1ccc(-c2oc3c(CC=C(C)C)c(O)cc(O)c3c(=O)c2O)cc1 | 18.7 µM (active)
11 | CCCCCCCCCCCCCC(=O)N[C@H](CO)[C@H](O)c1ccc([N+](=O)[O-])cc1 | 18.7 µM (active)
12 | CNC(=O)c1cc(COc2nnc(Nc3ccc(Cl)cc3)c3ccoc23)ccn1 | 29.6 µM (active)
13 | CC[C@H]1OC(=O)[C@H](C)[C@@H](O[C@H]2C[C@@](C)(OC)[C@@H](O)[C@H](C)O2)[C@H](C)[C@@H](O[C@@H]2O[C@H](C)C[C@H](N(C)C)[C@H]2O)[C@](C)(O)C[C@H](C)C(=NOCOCCOC)[C@H](C)[C@@H](O)[C@]1(C)O | 13.2 µM (active)
